Screens (PubChem)
Compounds with a hit are over-represented: about 4.3% of the library has one in this group of screens.
esBAF inh: inhibitors of esBAF chromatin remodeling in mouse ES cells | Bmi1-luciferase knock-in reporter, 24 h; 100% = twice the neutral-well signal | reporter increase, % at 12.5 µM | 2% of 350,000 active | AID 602393; in the data active = activation above about 40%; inconclusive = no clear call, values can overlap the other calls;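 also: a rise in the Bmi1 reporter signal indicates esBAF inhibition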
HSF1 inh: HSF1 inhibition; 0.77% of 300,000 active; activity change, negative = inhibition, % at 7.5 µM (by protocol); NIH3T3-HGL HSE-luciferase, MG132-induced, luminescence 8 h; hits give low values;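 active = more than half of replicate wells show activity change below -50%, luminescence cut by over half; inconclusive = some wells, but at most half, below -50%; inactive = no replicate well below -50%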;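 also: luciferase reports HSF-1 transcriptional activity via heat shock element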
SMARCA2 activ: activators of SMARCA2 function | MG213 cells, MMTV-luciferase reporter, dexamethasone, overnight | activation, % at 9.1 µM | 1% of 370,000 active; in the data active = activation above about 7.8%
MITF act: activators of MITF-driven TRPM1 promoter activity in SK-MEL-5 cells; SK-MEL-5 TRPM1-promoter luciferase, 24 h; % of positive control, neutral wells = 0; activation, % at 12.5 µM; 0.75% of 300,000 active; AID 588334;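 active = mean activation of at least 80% with every replicate also reaching 80%; inconclusive = mean reaches 80% but some replicate falls short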
HSF-1 act: increases HSF-1 driven luciferase reporter signal | NIH3T3-HGL HSF-1 luciferase reporter, MG132, 8 h; 100% = twice DMSO control signal | AID 504408 | activation, % at 9 µM | 1.7% of 300,000 active;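 active = mean replicate activation of at least 50% with a set share of replicates each reaching 50%; inconclusive = only one of those two conditions met; inactive = mean below 50% and too few replicates reaching it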
Wnt bcat act: Wnt/beta-catenin pathway activation | Wnt/beta-catenin reporter cell assay, activator, plate reader | activation, % at 9.35 µM | 1.2% of 300,000 active | AID 743398; in the data active = activation above about 30%, passing the limit was not always enough; inconclusive = no clear call, values can overlap the other calls
Of the large screens only hits and unclear results are named; the others gave an inactive call.

Cc1nn(-c2ccccc2)c(C)c1/C=N/O	none (no result: Wnt bcat act)
C[C@@H]1CN([C@H](C)CO)C(=O)c2cc(C#C[C@@H](C)O)cnc2O[C@@H]1CN(C)C(=O)c1ccccc1	none (no result: HSF1 inh, SMARCA2 activ, MITF act, HSF-1 act, Wnt bcat act)
COc1ccc(/C=C/C(=O)Oc2ccc(C)c(C)c2)cc1OC	none (no result: esBAF inh)
O=C(c1cc(-c2ccc(Cl)c(Cl)c2)on1)N1CCCCC1	esBAF inh 56.1, MITF act 103.5, HSF-1 act inconclusive (no result: Wnt bcat act)
Cc1ccc(C(=O)NC2CCCN(c3ccc(C(F)(F)F)cn3)C2)cn1 (centres undefined)	HSF-1 act 54
CC(=O)c1sc(N/N=C\c2ccc(Br)cc2)nc1C	MITF act 119 (no result: esBAF inh)
Cc1ccsc1C(=O)OCc1cc(=O)n2ccsc2n1	Wnt bcat act 53.7 (no result: HSF1 inh, HSF-1 act)
CCN(CC)c1ccc(Nc2nc(-c3cccnc3)cs2)cc1	esBAF inh 60, MITF act 112
CN(C(=S)NCCN1CCOCC1)C(c1ccccc1)c1ccccc1	Wnt bcat act 41.8 (no result: esBAF inh)
O=C(NC[C@@H]1N[C@@H](CO)[C@H]1c1ccc(-c2ccccc2F)cc1)c1ccccc1	none (no result: HSF1 inh, SMARCA2 activ, MITF act, HSF-1 act, Wnt bcat act)
Cc1ccc2c(c1)c1nc3ccccc3nc1n2CCN1CCOCC1	esBAF inh 60.1 (no result: MITF act, Wnt bcat act)
COc1ccc(C(=O)c2sc(Nc3ccc(NC(C)=O)cc3)nc2C)cc1	none (no result: MITF act)
CCN(CC)c1ccc(NC(=S)NC(=O)c2ccco2)cc1	HSF-1 act 180 (no result: esBAF inh)
C[C@H](CO)N1C[C@H](C)[C@H](CN(C)C(=O)c2ccccc2)OCCCC[C@H](C)Oc2ccc(NC(=O)Nc3ccc(C(F)(F)F)cc3)cc2C1=O	none (no result: HSF1 inh, SMARCA2 activ, MITF act, HSF-1 act, Wnt bcat act)
CCCCSc1ncc(C(=O)OCC)c(N)n1	MITF act 112, HSF-1 act 64 (no result: Wnt bcat act)
NC(=O)Cc1ccc(C(=O)c2ccc(Cl)cc2)s1	HSF1 inh -64
C[C@@H]1CN([C@@H](C)CO)S(=O)(=O)c2ccc(C3=CCCC3)cc2O[C@H]1CN(C)C(=O)c1cccnc1	none (no result: HSF1 inh, SMARCA2 activ, MITF act, HSF-1 act, Wnt bcat act)
C(=N\Nc1ccc2ccccc2n1)/c1ccc2c(c1)OCCO2	HSF1 inh -80.4
CO[C@H]1CN(C)C(=O)c2cc(NC(C)=O)ccc2OC[C@@H](C)N(C(=O)C2CC2)C[C@@H]1C	none (no result: HSF1 inh, SMARCA2 activ, MITF act, HSF-1 act, Wnt bcat act)
C/C(=C\c1ccccc1)C(=O)Nc1ccc(Cl)cn1	Wnt bcat act 33 (no result: MITF act)
Nc1nc(-c2ccc(Cl)cc2)nnc1-c1ccc(Br)cc1	esBAF inh 52, Wnt bcat act 51
Cc1cccc(Cc2nnc(CCC(=O)N3CCCCC3c3nccs3)o2)c1 (centres undefined)	none (no result: esBAF inh)
COc1cc(N=Nc2ccc(C(=O)N(C)C)cc2)c(C)cc1N	esBAF inh 58.0 (no result: HSF1 inh, HSF-1 act)
Cc1noc(C)c1S(=O)(=O)N(C)C[C@@H]1Oc2ccc(NC(=O)Nc3ccc(C(F)(F)F)cc3)cc2CC(=O)N([C@H](C)CO)C[C@H]1C	none (no result: HSF1 inh, SMARCA2 activ, MITF act, HSF-1 act, Wnt bcat act)
COc1ccc(CNC(=O)C[C@H]2CC[C@H]3[C@@H](COc4ccc(NC(=O)C(C)C)cc4C(=O)N3C)O2)cc1	none (no result: HSF1 inh, SMARCA2 activ, MITF act, HSF-1 act, Wnt bcat act)
COc1ccc(NC(=O)N(C)C[C@@H]2OCCCC[C@@H](C)Oc3ccc(NC(=O)Nc4cccc5ccccc45)cc3C(=O)N([C@H](C)CO)C[C@@H]2C)cc1	none (no result: HSF1 inh, SMARCA2 activ, MITF act, HSF-1 act, Wnt bcat act)
O=C(c1cc(-c2ccc(Br)cc2)on1)N1CCOCC1	none
COc1ccc(C2c3c(ncn(CCCO)c3=N)Oc3ccc4ccccc4c32)cc1 (centres undefined)	HSF-1 act 58.4 (no result: MITF act)
Cc1ccc(C(=O)Nc2cnc3ccccc3c2)cc1	HSF1 inh -67 (no result: esBAF inh)
CC1CC(=O)c2ccccc2C1C (centres undefined)	none (no result: HSF1 inh, HSF-1 act)
Cn1cc(Cl)c(C(=O)Nc2nc3ccc(Cl)cc3s2)n1	esBAF inh 112, HSF-1 act 57 (no result: Wnt bcat act)
Cc1ccccc1CN1C(=O)c2ccccc2Sc2ccc(C(=O)NCCN3CCOCC3)cc21	HSF-1 act 60
Cc1ncc([N+](=O)[O-])n1CC(=O)NCc1ccccc1	none (no result: Wnt bcat act)
CSCCC(NS(=O)(=O)c1cccc(C(F)(F)F)c1)C(=O)N(C)CCOc1ccc(Cl)cc1 (centres undefined)	HSF-1 act 65.0
Cc1ccc(-c2ccc3c(c2)O[C@H](CN(C)C(=O)C2CC2)[C@@H](C)CN([C@@H](C)CO)S3(=O)=O)cc1	none (no result: HSF1 inh, SMARCA2 activ, MITF act, HSF-1 act, Wnt bcat act)
CCc1ccc(-c2nc(CS(=O)CC(=O)NCc3cccnc3)c(C)o2)cc1 (centres undefined)	HSF1 inh -74 (no result: Wnt bcat act)
O=C(Nc1cccc(C(=O)Nc2ccc(Cl)cn2)c1)c1ccccc1	none
CCCCc1nnc(NC(=O)c2oc3ccc(OC)cc3c2C)s1	none
O=C(CS(=O)(=O)c1ccccc1)Nc1nc2ccccc2s1	esBAF inh 40.9
O=C(c1ccccn1)N1C[C@H]2[C@@H](c3ccccc31)[C@H](CO)N2C(=O)Nc1ccccc1	none (no result: HSF1 inh, SMARCA2 activ, MITF act, HSF-1 act, Wnt bcat act)
O=C(Nc1ccc2oc(-c3ccncc3)nc2c1)c1cccs1	none (no result: Wnt bcat act)
C[C@H](CO)N1C[C@H](C)[C@@H](CN(C)Cc2ccncc2)Oc2ccc(NC(=O)C3CC3)cc2C1=O	none (no result: HSF1 inh, SMARCA2 activ, MITF act, HSF-1 act, Wnt bcat act)
O=C(C[C@@H]1C[C@@H]2c3cc(NC(=O)Nc4ccccc4)ccc3O[C@@H]2[C@H](CO)O1)NC1CCCCC1	none (no result: HSF1 inh, SMARCA2 activ, MITF act, HSF-1 act, Wnt bcat act)
CCN1C(=C2C(=O)c3ccccc3C2=O)C=Cc2ccccc21	esBAF inh 44.3 (no result: MITF act, Wnt bcat act)
C[C@@H]1CN([C@H](C)CO)C(=O)Cc2cc(NC(=O)Nc3cccc4ccccc34)ccc2O[C@@H]1CN(C)C(=O)Nc1ccc2c(c1)OCO2	none (no result: HSF1 inh, SMARCA2 activ, MITF act, HSF-1 act, Wnt bcat act)
CCCN(C)C[C@H]1Oc2ncc(-c3ccccc3)cc2C(=O)N([C@H](C)CO)C[C@H]1C	none (no result: HSF1 inh, SMARCA2 activ, MITF act, HSF-1 act, Wnt bcat act)
O=C(CCCOc1ccc(Cl)cc1)Nc1cccc(C(=O)O)c1	Wnt bcat act 56
Cc1ccc(S(=O)(=O)N2CCN(S(C)(=O)=O)C2)cc1	HSF1 inh -62.5
O=C(C[C@@H]1CC[C@@H]2[C@H](COC[C@H](O)CN2CCc2ccccc2)O1)NCc1ccc(Oc2ccccc2)cc1	none (no result: HSF1 inh, SMARCA2 activ, MITF act, HSF-1 act, Wnt bcat act)
CCC(C)(C)n1nnnc1C(c1cc2cc(OC)c(OC)cc2[nH]c1=O)N1CCc2ccccc21 (centres undefined)	none (no result: esBAF inh, Wnt bcat act)
Cc1cccc(C(=O)Nc2sc(-c3ccccc3)cc2C(=O)O)c1	esBAF inh 68, MITF act 93
CC(=O)c1cccc(Nc2ccc(Br)cc2)c1	esBAF inh 53.8 (no result: HSF1 inh, MITF act, HSF-1 act)
CCCCN(CC)c1nc(N)c2c(N)nc(OCC)cc2c1C#N	HSF-1 act 57.4 (no result: MITF act)
COc1cc(NC(=S)NC(=O)c2ccco2)ccc1NC(=O)C(C)C	none (no result: esBAF inh)
O=C(Nc1ccc(N2CCN(C(=O)c3ccco3)CC2)cc1)c1cc(Br)ccc1Cl	none (no result: HSF1 inh, HSF-1 act)
Cc1cccc(-c2nc3ccccc3c(=O)[nH]2)c1	MITF act 97
Cc1nn(-c2ccc(N3CCCCC3)nn2)c(C)c1CCC(=O)Nc1ccccc1F	none
CC(C)(C)c1ccc(C(=O)CS(=O)(=O)c2ccccc2)cc1	MITF act 108 (no result: Wnt bcat act)
CSc1ccccc1OCc1cc(C(=O)N(C)C(C)c2ccccn2)no1 (centres undefined)	none
C/C(=N\NS(=O)(=O)c1ccc([N+](=O)[O-])cc1)c1ccc(NC(=O)c2ccco2)cc1	Wnt bcat act 34.1
COc1ccc2cc(-c3cccnc3)ncc2c1	MITF act 97, Wnt bcat act inconclusive (no result: HSF1 inh, HSF-1 act)
CCOC(=O)c1ccc(NC(=O)C2C3CCC(C3)C2C(=O)O)cc1 (centres undefined)	none
